The values below come from PubChem BioAssay (Tox21).

Assay [1] can be described thus: qHTS assay to identify small molecule agonists of the NFkB signaling pathway (AID 1159509; active = well fitted curve in the direction sought with a large enough effect in the signal ratio in the repeat runs, not every such curve was filed as active; the % refers to the signal ratio; also: series mostly up to about 61 µM; % is scaled to controls: 0 for no effect and ±100 for the full control effect). The essentials:
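NFkB-bla ME-180 cells with a beta-lactamase reporter under an NF-kB response element were plated overnight, treated with compounds in DMSO for 5 hr at 37 C, then loaded with FRET substrate for 1.5 hr at room temperature.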
For orientation: qHTS replaces the single test concentration by a dilution series.

A short description of assay [2]: qHTS assay to identify small molecule agonists of the NFkB signaling pathway - cell viability counter screen (AID 1159515; calls by dose curve; also: series mostly up to about 61 µM; % is scaled to controls: 0 for no effect and ±100 for the full control effect; nearly all actives have a fitted effect of over 55% in size). The essentials: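 5 hr compound treatment of NFkB-bla ME-180 cells (2,000/well, seeded overnight beforehand), followed by reporter substrate for 1.5 hr. CellTiter-Glo added afterward; luminescence after 30 min RT.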
Assay [3] can be described thus: qHTS assay to identify small molecule agonists of the endoplasmic reticulum stress response signaling pathway (AID 1159516; active = well fitted activation curve with a large enough effect in the signal ratio in the repeat runs, not every such curve was filed as active; the % refers to the signal ratio; also: % is scaled to controls: 0 for no effect and ±100 for the full control effect). In short, it runs like this:
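Reporter HeLa cells (ESRE-beta-lactamase) underwent 5 hr compound incubation at 37 C and 5% CO2 in quantitative HTS format. Detection followed 2 hr of FRET substrate loading at room temperature.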

Assay [4] can be described thus: qHTS assay to identify small molecule agonists of the endoplasmic reticulum stress response signaling pathway - cell viability counter screen (AID 1159517; calls by dose curve;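 also: HeLa cells carrying an ER stress response element beta-lactamase reporter; series mostly up to about 61 µM; % is scaled to controls: 0 for no effect and ±100 for the full control effect; nearly all actives have a fitted effect of over 50% in size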). The essentials:
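Luminescence readout: CellTiter-Glo, 30 min RT, same wells as the ESRE-bla reporter read. HeLa ESRE-bla, 1,500 cells/well, o/n 37 C; cpd 5 hr 37 C/5% CO2.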

A short description of assay [5]: qHTS assay to identify small molecule antagonists of the retinoid-related orphan receptor gamma (ROR-gamma) signaling pathway - cell viability counter screen (AID 1159520). Also: % is scaled to controls: 0 for no effect and ±100 for the full control effect; nearly all actives have a fitted effect of over 50% in size. The essentials: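 Tet-on ROR gamma CHO cells (1,000/well) were plated 4 hr, given compounds in DMSO for 2 hr at 37 C, then induced with 1 uM final doxycycline for 16 hr. Viability was read as ATP by CellTiter-Glo luminescence after 30 min.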

The target of assay [6] is Nuclear receptor ROR-gamma (Homo sapiens) (UniProt P51449). The assay can be described thus: qHTS assay to identify small molecule antagonists of the retinoid-related orphan receptor gamma (ROR-gamma) signaling pathway (AID 1159521;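 also: CHO cells with doxycycline inducible ROR-gamma driving an RORE luciferase reporter; top concentration of the series differs between compounds; % is scaled to controls: 0 for no effect and ±100 for the full control effect; nearly all actives have a fitted effect of over 50% in size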). In short, it runs like this: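 Test compounds were applied to Tet-on RORγ CHO cells 2 h ahead of doxycycline hyclate (1 uM final). Luciferase reporter activity was quantified by luminescence after 16 h at 37 C and 5% CO2.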

A short description of assay [7]: qHTS assay to identify small molecule agonists of the AP-1 signaling pathway (AID 1159526; calls by dose curve; also: % is scaled to controls: 0 for no effect and ±100 for the full control effect).
Assay [8] addresses Retinoic acid receptor RXR-alpha (Homo sapiens) (UniProt P19793). The assay can be described thus: qHTS assay to identify small molecule agonists of the RXR signaling pathway (AID 1159527; calls by dose curve; also: % is scaled to controls: 0 for no effect and ±100 for the full control effect; nearly all actives have a fitted effect of over 35% in size). The essentials: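 Using 9-cis retinoic acid as the reference agonist, chemicals were tested in HEK 293T cells […] for 16 hr; substrate loading lasted 2 hr at room temperature.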

A short description of assay [9]: qHTS assay to identify small molecule agonists of the RXR signaling pathway - cell viability counter screen (AID 1159529). Also: series mostly up to about 77 µM; % is scaled to controls: 0 for no effect and ±100 for the full control effect; nearly all actives have a fitted effect of over 50% in size. The essentials:
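Compounds dissolved in DMSO were pinned onto HEK 293T cells carrying a beta-lactamase reporter under RXR-alpha control and incubated 16 hr. Cytotoxicity was then quantified by CellTiter-Glo luminescence.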

Assay [10] is described as follows: qHTS assay to identify small molecule antagonists of the retinoid acid receptor (RAR) signaling pathway - cell viability counter screen (AID 1159551). Also: % is scaled to controls: 0 for no effect and ±100 for the full control effect; nearly all actives have a fitted effect of over 35% in size. In short, it runs like this:
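Seed C3RL4 cells; next day add compound, then retinol to 1 uM final; incubate 6 h at 37 C; add CellTiter-Glo; read luminescence after 30 min at RT.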

A short description of assay [11]: qHTS assay to identify small molecule antagonists of the retinoic acid receptor (RAR) signaling pathway (AID 1159552). In short, it runs like this:
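Test chemicals and DMSO controls were pin-transferred onto C3RL4 cells a day after seeding; retinol (1 uM final) followed at once. Luminescent reporter output was quantified after 6 hr of co-incubation and 30 min with detection reagent.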

Assay [12] can be described thus: qHTS assay to identify small molecule agonists of the retinoic acid receptor (RAR) signaling pathway (AID 1159553). Also: potency is read from the fitted curve at half-maximal effect. As to activation: % is scaled to controls: 0 for no effect and ±100 for the full control effect. In short, it runs like this:
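Activation of retinol signaling was monitored via a RARE luciferase reporter in C3RL4 cells. After 6 hr compound treatment at 37 C, detection reagent was added for 30 min at room temperature before luminescence reading.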

Assay [13] is described as follows: qHTS assay to identify small molecule antagonists of the estrogen related receptor (ERR) signaling pathway from Tox21 library - cell viability counter screen (AID 1224834). Also: % is scaled to controls: 0 for no effect and ±100 for the full control effect; nearly all actives have a fitted effect of over 30% in size. In short, it runs like this:
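CellTiter-Fluor fluorescence measured; ERR cells; 17.5 h compound incubation at 37 C; 30 min reagent step.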

Assay [14] has as its target Luciferin 4-monooxygenase (Photinus pyralis) (UniProt P08659). The assay can be described thus: qHTS assay to identify small molecule inhibitors of firefly luciferase (AID 1224835). Also: nearly all actives have a fitted effect of over 25% in size. Also: potency is read from the fitted curve at half-maximal effect. In short, it runs like this: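 Quantitative HTS format; KM concentrations of both substrates. Purified P. pyralis FLuc activity quantified from luminescence images.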
Assay [15] is described as follows: qHTS assay to identify small molecule agonists of the constitutive androstane receptor (CAR) signaling pathway - cell viability counter screen (AID 1224836). Also: series mostly up to about 92 µM; % is scaled to controls: 0 for no effect and ±100 for the full control effect; nearly all actives have a fitted effect of over 45% in size. In short, it runs like this:
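23 h treatment, 37 C, 5% CO2. Cell line: HepG2 stably expressing hCAR with a CYP2B6-2.2kb construct. Co-treatment: PK11195, 0.75 uM final. Read-out: CellTiter-Fluor fluorescence intensity.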

Assay [16] in a line: qHTS assay to identify small molecule antagonists of the constitutive androstane receptor (CAR) signaling pathway - cell viability counter screen (AID 1224837). Also: series mostly up to about 92 µM; % is scaled to controls: 0 for no effect and ±100 for the full control effect; nearly all actives have a fitted effect of over 45% in size. In short, it runs like this:
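Using CellTiter-Fluor, viability is scored in HepG2 cells stably carrying hCAR and a 2.2kb CYP2B6 reporter after 23 hr compound exposure across 15 concentrations, with CITCO present at 50 nM.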

Assay [17] concerns the target Nuclear receptor subfamily 1 group I member 3 (Homo sapiens) (UniProt Q14994). Briefly: qHTS assay to identify small molecule antagonists of the constitutive androstane receptor (CAR) signaling pathway (AID 1224838).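 Also: HepG2 cells stably expressing hCAR with CYP2B6 luciferase reporter stimulated by CITCO; % is scaled to controls: 0 for no effect and ±100 for the full control effect; nearly all actives have a fitted effect of over 40% in size.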 The essentials: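 Reporter luminescence was quantified after 24 h exposure of hCAR/CYP2B6-2.2kb double-stable HepG2 cells to compounds at 15 concentrations in the presence of 50 nM CITCO final.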

For assay [18] the target is unchanged. Briefly: qHTS assay to identify small molecule agonists of the constitutive androstane receptor (CAR) signaling pathway (AID 1224839).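 Also: HepG2 cells stably carrying human CAR and a CYP2B6 luciferase reporter; series mostly up to about 92 µM; % is scaled to controls: 0 for no effect and ±100 for the full control effect; nearly all actives have a fitted effect of over 15% in size.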 In short, it runs like this: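 Compounds tested at 15 concentrations on HepG2 cells stably harbouring hCAR and CYP2B6-2.2kb reporter constructs, co-treated with PK11195 (0.75 uM final), 24 h at 37 C; luminescent reporter signal quantified.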

Assay [19] in a line: qHTS assay to identify small molecule agonists of the AP-1 signaling pathway - cell viability counter screen (AID 1159525; calls by dose curve; also: nearly all actives have a fitted effect of over 55% in size). The essentials:
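ME-180 AP-1-bla, 2500 cells/well, Opti-MEM + 0.5% dialyzed FBS; overnight 37 °C; cpd 15-pt titration, 5 h 37 °C; CellTiter-Glo 30 min RT; luminescence read; normalised to TOAB and DMSO controls.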

Assay [20] is described as follows: qHTS assay to identify small molecule antagonists of the vitamin D receptor (VDR) signaling pathway - cell viability counter screen (AID 743225). The essentials:
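Compounds were pinned onto VDR-bla HEK 293T cells together with 1-alpha,25-dihydroxyvitamin D3 at 3 nM final. After 16 h at 37C and 5% CO2 plus the reporter readout, cell viability was measured by CellTiter-Glo luminescence (30 min, room temperature).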

Inconclusive results are not listed. A number with no mark means an inactive call. Calls of active or inactive are those of the source. Unless noted, calls follow the shape of the dose curve; as a rule, active = well fitted curve in the direction sought with a large enough effect in the repeat runs; inconclusive = weak or mixed curves; inactive = no such curve, though single readings can be large; an effect the other way counts as inactive or inconclusive.

Sequence of Retinoic acid receptor RXR-alpha (Homo sapiens) (P19793 whole entry, looked up): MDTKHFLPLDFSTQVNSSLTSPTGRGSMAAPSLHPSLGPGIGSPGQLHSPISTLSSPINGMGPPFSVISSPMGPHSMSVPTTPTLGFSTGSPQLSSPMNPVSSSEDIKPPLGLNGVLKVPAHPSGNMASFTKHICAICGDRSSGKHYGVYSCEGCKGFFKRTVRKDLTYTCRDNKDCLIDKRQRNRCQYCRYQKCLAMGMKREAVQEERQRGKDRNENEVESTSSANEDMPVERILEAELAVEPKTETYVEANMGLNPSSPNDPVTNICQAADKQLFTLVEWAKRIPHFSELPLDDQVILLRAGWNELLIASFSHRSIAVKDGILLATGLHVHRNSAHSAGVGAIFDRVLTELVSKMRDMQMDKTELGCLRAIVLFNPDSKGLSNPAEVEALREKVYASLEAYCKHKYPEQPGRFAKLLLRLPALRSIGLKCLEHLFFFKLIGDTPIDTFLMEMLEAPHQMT
Sequence of Luciferin 4-monooxygenase (Photinus pyralis) (P08659 whole entry, looked up): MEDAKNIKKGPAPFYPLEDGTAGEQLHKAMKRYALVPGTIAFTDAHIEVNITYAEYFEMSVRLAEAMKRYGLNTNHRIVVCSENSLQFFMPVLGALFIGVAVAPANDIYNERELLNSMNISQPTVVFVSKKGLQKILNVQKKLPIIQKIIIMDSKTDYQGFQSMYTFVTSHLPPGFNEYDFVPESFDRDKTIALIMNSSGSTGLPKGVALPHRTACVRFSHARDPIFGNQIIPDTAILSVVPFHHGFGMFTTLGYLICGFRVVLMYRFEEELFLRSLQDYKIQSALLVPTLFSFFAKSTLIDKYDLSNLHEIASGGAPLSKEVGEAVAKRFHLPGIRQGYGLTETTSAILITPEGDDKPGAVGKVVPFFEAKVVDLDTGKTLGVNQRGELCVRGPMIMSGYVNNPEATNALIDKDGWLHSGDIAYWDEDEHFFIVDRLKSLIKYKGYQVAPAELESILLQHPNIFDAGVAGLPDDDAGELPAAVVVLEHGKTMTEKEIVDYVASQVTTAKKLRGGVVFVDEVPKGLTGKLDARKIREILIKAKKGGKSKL
Sequence of Nuclear receptor subfamily 1 group I member 3 (Homo sapiens) (Q14994 whole entry, looked up): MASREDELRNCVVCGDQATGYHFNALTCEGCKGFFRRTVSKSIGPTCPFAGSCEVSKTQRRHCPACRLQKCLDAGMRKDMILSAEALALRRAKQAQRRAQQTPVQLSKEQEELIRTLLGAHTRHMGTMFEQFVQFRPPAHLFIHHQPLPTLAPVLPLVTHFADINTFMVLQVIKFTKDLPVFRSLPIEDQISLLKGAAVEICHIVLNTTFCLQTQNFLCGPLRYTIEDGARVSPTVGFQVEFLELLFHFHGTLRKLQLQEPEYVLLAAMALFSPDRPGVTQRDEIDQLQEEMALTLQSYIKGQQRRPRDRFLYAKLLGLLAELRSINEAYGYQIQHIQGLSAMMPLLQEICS

Take `CCCCCCCCCCCCCBr`: the compound was called inactive in [1], in [2], in assay [3], in assay [4], in assay [5] and in assay [6]. Moreover, the result in assay [7], in [9], in assay [10], in assay [11], in assay [13] and in assay [15] was inactive. The outcome in [16] was inactive. The Potency entry in assay [8], in assay [12], in [14], in [17] and in [18] was “inactive” throughout.

With `COC(=O)c1cc(Cl)cc(Cl)c1`, the compound was called inactive in assay [1], in assay [2], in [3], in assay [5], in [6] and in assay [19]. Besides, the compound was classed as inactive in assay [7], in [9], in [10], in assay [11], in assay [13] and in [15]. Moreover, the compound was called inactive in [16]. The Potency result in [8], in assay [12], in assay [14], in assay [17] and in [18] was “inactive” each time.

For the compound `CC(=O)OC(C)=O`, the outcome in assay [1], in assay [2], in assay [3], in assay [4], in [5] and in [6] was inactive. The compound was classed as inactive in [7], in assay [9], in assay [10], in [11], in assay [13] and in assay [15]. Also, in assay [16], the outcome was inactive. Moreover, the Potency result in assay [8], in assay [12], in assay [14], in assay [17] and in assay [18] was “inactive” throughout.

Take `CCCC(=O)OCCC(C)CCC=C(C)C` (centres undefined): the result in assay [1], in assay [2], in assay [3], in assay [5], in assay [6] and in [19] was inactive. Besides, the outcome in assay [7], in assay [9], in assay [10], in assay [11], in assay [13] and in [15] was inactive. In addition, the call in [16] was inactive. In addition, the Potency result in assay [8], in assay [12], in [14] and in assay [17] was “inactive” in each case.

As to `C/C=C(\C)C(=O)OCCc1ccccc1`, the call in [20], in [1], in assay [2], in [3], in [4] and in assay [5] was inactive. In addition, the outcome in assay [6], in [7], in assay [9], in assay [10], in assay [11] and in assay [13] was inactive. The compound was classed as inactive in [15] and in assay [16]. Also, the Potency result in [8], in assay [17] and in [18] was “inactive” throughout. In addition, the Potency is 27.3 µM (active) in [12] and 7.1 µM (active) in assay [14].

Take `N[C@@H](CSCCCO)C(=O)O`: the call in [20], in [1], in [2], in assay [3] and in assay [4] was inactive. For the same compound, the activity, negative = cytotoxicity in [5] is 0.802% [at 19 µM]. The activity change, negative = inhibition was 25% [at 19 µM] in assay [6] and -1.72% [at 23.6 µM] in [14]. The activation in assay [7] is 5.26% [at 15.8 µM]; in assay [8], 12.4% [at 15.8 µM]. Moreover, the activity change, negative = cytotoxicity is -0.377% [at 15.8 µM] in [9], 5.07% [at 19 µM] in assay [10] and 10% [at 19 µM] in [16]. Besides, the activity, negative = inhibition in [11] is 1.93% [at 19 µM]; in assay [17] it was 5.4% [at 19 µM]. In assay [12], the Potency result is “inactive”. For the same compound, the viability change, negative = cytotoxic in assay [13] is 1.22% [at 19 µM].

Consider `c1ccc2cnccc2c1`, for which the outcome in assay [20], in [1], in assay [2], in [3], in assay [4] and in [5] was inactive. Further, the compound was classed as inactive in assay [6], in [7], in [9], in assay [10], in assay [11] and in [13]. Besides, the compound was called inactive in [15] and in assay [16]. Moreover, the Potency result in assay [8], in assay [12], in [14] and in [17] was “inactive” throughout.

For the compound `CC(N)CCCC(C)(C)O` (centres undefined), the compound was classed as inactive in assay [20], in assay [1], in [2], in [3], in [4] and in assay [5]. Moreover, the compound was called inactive in assay [6], in [7], in assay [9], in assay [10], in assay [11] and in [13]. The call in assay [15] and in assay [16] was inactive. Moreover, the Potency entry in assay [8], in [12], in assay [14], in assay [17] and in assay [18] was “inactive” each time.
